# Results as given in PubChem BioAssay AID540326 (Broad Institute, 2011).
# This is one part of the list. The source made the active and inactive calls.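 The calls were made as follows: active = quenching, a falling signal, with AC50 below a set limit tied to the top valid dose (actives reach about 32 µM in these data); inconclusive = no clear call, values can overlap the other calls; inactive = rising signal, and the rest.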
# Assay: DiI-HDL fluorescence quenchers, cell-free, dose response, artefact control for SR-BI HDL uptake inhibitor project, biochemical, cherry-pick samples, plate reader fluorescence (AID 540326)
# Settings: 30 min; series mostly up to 35 µM
structure (smiles),measurement,value
CC(=O)OC1C2(CC3N4C(=O)C5(CO)SSC4(CC31O)C(=O)N5C)OC(C)C(C)(C)C2=O (stereo unspecified),outcome,inactive
